# Experimental data taken from paper PMC7862700, “An all-to-all approach to the identification of sequence-specific readers for epigenetic DNA modifications on cytosine”.
# Legend:
# Test in all cases: DAPPL (digital affinity profiling via proximity ligation, sequencing); 10 mM Tris-HCl pH 7.5, 50 mM NaCl, 1 mM DTT, 4% glycerol, room temperature, 30 min; GST-TFs on glutathione beads, 16-mer random dsDNA library, 0.1% formaldehyde crosslink after washing; high values mean tight binding
# FLI1 = biological target: T1, FLI1 (Homo sapiens, UniProt Q01543 1-452); details: protein: recombinant; tags: N-terminal GST; dsDNA, one strand shown
# T1 sequence: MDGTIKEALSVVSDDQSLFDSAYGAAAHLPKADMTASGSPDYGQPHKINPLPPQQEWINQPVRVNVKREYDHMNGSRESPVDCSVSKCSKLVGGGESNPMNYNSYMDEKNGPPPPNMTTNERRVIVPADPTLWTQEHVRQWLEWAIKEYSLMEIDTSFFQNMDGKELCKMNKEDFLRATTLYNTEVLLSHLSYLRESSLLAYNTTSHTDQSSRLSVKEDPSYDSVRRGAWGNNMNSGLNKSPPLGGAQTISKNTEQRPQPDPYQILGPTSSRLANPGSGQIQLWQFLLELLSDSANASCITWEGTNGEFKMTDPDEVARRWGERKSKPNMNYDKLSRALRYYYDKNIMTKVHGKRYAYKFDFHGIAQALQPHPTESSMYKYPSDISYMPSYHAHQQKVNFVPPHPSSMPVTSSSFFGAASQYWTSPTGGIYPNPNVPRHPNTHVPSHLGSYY
# Procedure, shortened: (§1)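 A tag-only sample was pooled with DNA-barcoded human transcription factors that had been expressed in yeast as GST fusions and captured on glutathione beads. The pools were incubated for 30 min at room temperature with 200 nmole of a random double-stranded 16-mer DNA library in Tris/NaCl/DTT/glycerol buffer, then washed, crosslinked with 0.1% formaldehyde, proximity-ligated (BsaI/T4 ligase, 1 h, 37 °C), PCR-amplified and sequenced on an Illumina NextSeq500. Binding signal is each hexamer's read frequency for a factor divided by its frequency for the tag-only sample.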
# ELK1 = biological target: T2, ELK1 (Homo sapiens, UniProt P19419 1-428); details: protein: recombinant; tags: N-terminal GST; dsDNA, one strand shown
# T2 sequence: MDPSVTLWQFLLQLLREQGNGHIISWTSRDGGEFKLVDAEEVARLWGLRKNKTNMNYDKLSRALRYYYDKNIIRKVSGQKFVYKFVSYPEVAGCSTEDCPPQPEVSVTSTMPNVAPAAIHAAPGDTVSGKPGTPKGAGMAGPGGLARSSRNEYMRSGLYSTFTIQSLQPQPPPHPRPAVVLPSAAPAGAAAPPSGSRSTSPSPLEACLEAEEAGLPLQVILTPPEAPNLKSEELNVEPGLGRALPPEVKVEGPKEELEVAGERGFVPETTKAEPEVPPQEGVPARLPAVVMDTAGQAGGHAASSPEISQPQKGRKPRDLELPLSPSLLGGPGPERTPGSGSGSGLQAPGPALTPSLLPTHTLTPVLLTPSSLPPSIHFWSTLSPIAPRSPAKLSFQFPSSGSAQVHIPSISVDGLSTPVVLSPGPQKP
# Procedure, shortened: as §1
# GABPA = biological target: T3, GABPA (Homo sapiens, UniProt Q06546 1-454); details: protein: recombinant; tags: N-terminal GST; dsDNA, one strand shown
# T3 sequence: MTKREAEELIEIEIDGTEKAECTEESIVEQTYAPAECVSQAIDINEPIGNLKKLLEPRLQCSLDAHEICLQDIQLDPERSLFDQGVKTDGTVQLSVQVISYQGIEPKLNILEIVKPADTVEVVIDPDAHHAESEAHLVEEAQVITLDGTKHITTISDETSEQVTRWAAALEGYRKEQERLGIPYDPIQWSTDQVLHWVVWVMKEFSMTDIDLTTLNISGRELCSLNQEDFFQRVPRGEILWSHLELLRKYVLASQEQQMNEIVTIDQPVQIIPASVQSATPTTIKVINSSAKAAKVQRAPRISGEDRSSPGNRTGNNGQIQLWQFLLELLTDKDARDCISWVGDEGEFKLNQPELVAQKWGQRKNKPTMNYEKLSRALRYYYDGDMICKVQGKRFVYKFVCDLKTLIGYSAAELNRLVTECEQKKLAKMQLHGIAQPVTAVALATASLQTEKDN
# Procedure, shortened: as §1
# ERG = biological target: T4, ERG (Homo sapiens, UniProt P11308 1-479); details: protein: recombinant; tags: N-terminal GST; dsDNA, one strand shown
# T4 sequence: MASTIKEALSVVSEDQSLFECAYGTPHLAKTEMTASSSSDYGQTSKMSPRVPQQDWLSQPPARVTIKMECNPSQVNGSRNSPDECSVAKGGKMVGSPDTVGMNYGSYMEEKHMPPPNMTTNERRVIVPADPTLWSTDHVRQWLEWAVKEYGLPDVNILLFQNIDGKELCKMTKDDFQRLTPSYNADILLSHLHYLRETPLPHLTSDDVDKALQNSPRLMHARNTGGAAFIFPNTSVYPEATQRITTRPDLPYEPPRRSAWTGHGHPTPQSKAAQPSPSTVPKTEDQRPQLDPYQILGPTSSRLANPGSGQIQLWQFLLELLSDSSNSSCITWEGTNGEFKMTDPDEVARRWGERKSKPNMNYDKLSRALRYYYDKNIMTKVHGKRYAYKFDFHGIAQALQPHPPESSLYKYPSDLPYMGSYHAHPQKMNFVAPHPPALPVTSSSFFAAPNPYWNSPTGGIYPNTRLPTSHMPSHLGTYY
# Procedure, shortened: as §1
# ELF1 = ELF1 (Homo sapiens, UniProt P32519 1-619); details: protein: recombinant; tags: N-terminal GST; dsDNA, one strand shown
# Chain of ELF1 (P32519 whole entry): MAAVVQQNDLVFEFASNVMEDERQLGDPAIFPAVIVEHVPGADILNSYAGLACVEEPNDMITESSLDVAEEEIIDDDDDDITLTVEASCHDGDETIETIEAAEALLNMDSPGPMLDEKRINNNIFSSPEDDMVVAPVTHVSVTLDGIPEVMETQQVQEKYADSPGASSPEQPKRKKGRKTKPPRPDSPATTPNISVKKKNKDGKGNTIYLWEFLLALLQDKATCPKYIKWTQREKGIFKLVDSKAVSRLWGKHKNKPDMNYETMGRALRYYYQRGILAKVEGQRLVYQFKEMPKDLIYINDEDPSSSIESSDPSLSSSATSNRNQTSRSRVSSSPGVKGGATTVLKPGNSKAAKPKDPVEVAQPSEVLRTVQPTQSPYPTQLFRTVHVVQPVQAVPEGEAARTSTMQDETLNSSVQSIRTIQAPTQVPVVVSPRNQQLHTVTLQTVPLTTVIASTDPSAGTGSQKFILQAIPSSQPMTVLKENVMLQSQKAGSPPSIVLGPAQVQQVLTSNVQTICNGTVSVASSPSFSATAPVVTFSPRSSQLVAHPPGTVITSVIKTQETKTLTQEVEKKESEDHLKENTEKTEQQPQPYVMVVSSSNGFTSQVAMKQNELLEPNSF
# Procedure, shortened: as §1
# EHF = biological target: T5, EHF (Homo sapiens, UniProt Q9NZC4 1-300); details: protein: recombinant; tags: N-terminal GST; dsDNA, one strand shown
# T5 sequence: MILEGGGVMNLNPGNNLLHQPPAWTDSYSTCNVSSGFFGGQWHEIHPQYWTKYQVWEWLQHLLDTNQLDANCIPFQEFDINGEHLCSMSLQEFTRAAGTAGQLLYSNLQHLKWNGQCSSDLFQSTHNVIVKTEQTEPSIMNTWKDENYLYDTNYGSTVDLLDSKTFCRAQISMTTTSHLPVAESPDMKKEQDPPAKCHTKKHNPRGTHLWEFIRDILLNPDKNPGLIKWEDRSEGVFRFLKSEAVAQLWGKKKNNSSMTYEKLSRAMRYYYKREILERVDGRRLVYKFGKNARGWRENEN
# Procedure, shortened: as §1
# SPI1 = SPI1 (Homo sapiens, UniProt P17947 1-270); details: protein: recombinant; tags: N-terminal GST; dsDNA, one strand shown
# Procedure, shortened: as §1
# SPIB = SPIB (Homo sapiens, UniProt Q01892 1-262); details: protein: recombinant; tags: N-terminal GST; dsDNA, one strand shown
# Chain of SPIB (Q01892 whole entry): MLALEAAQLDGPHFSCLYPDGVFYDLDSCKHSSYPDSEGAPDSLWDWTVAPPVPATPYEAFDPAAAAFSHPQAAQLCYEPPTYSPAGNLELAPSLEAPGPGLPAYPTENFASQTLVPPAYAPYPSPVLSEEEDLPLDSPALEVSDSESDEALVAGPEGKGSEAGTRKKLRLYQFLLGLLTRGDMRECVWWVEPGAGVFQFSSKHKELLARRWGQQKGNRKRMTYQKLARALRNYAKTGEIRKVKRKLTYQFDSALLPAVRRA
# Procedure, shortened: as §1
# ELK3 = biological target: T6, ELK3 (Homo sapiens, UniProt P41970 1-407); details: protein: recombinant; tags: N-terminal GST; dsDNA, one strand shown
# T6 sequence: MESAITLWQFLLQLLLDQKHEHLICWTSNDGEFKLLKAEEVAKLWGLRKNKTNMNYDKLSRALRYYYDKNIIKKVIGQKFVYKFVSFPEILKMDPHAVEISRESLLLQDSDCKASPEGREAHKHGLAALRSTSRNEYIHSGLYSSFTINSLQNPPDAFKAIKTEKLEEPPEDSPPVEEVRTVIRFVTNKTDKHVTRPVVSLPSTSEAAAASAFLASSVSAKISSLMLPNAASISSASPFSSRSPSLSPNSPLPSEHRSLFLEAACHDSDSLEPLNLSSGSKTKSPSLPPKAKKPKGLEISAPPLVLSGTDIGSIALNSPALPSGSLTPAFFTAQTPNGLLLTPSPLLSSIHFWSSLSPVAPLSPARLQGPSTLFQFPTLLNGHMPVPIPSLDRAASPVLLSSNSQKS
# Procedure, shortened: as §1
# FEV = biological target: T7, FEV (Homo sapiens, UniProt Q99581 1-238); details: protein: recombinant; tags: N-terminal GST; dsDNA, one strand shown
# T7 sequence: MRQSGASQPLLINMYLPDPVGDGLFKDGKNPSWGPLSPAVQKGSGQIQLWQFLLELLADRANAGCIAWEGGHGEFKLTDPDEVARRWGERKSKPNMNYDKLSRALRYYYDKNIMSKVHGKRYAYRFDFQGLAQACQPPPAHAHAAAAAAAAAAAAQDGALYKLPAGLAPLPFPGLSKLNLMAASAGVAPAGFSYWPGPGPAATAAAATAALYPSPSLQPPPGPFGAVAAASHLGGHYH
# Procedure, shortened: as §1
# ETV5 = ETV5 (Homo sapiens, UniProt P41161 1-510); details: protein: recombinant; tags: N-terminal GST; dsDNA, one strand shown
# Chain of ETV5 (P41161 whole entry): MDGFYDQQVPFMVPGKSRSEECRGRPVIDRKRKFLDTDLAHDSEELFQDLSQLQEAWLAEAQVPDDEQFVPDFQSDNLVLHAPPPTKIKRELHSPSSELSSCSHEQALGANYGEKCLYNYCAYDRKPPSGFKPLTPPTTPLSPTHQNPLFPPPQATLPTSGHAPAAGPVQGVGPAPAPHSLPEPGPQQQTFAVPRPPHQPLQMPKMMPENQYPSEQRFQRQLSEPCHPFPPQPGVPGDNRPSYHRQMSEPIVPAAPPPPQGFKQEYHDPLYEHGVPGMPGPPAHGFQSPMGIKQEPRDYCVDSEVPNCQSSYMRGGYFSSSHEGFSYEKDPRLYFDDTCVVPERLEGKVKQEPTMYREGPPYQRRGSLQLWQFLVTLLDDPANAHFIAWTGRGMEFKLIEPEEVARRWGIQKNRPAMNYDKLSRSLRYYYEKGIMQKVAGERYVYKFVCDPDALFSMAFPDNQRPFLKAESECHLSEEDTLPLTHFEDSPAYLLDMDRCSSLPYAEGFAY
# Procedure, shortened: as §1
# HSF1 = HSF1 (Homo sapiens, UniProt Q00613 1-529); details: protein: recombinant; tags: N-terminal GST; chain copies: 3; dsDNA, one strand shown
# Chain of HSF1 (Q00613 whole entry): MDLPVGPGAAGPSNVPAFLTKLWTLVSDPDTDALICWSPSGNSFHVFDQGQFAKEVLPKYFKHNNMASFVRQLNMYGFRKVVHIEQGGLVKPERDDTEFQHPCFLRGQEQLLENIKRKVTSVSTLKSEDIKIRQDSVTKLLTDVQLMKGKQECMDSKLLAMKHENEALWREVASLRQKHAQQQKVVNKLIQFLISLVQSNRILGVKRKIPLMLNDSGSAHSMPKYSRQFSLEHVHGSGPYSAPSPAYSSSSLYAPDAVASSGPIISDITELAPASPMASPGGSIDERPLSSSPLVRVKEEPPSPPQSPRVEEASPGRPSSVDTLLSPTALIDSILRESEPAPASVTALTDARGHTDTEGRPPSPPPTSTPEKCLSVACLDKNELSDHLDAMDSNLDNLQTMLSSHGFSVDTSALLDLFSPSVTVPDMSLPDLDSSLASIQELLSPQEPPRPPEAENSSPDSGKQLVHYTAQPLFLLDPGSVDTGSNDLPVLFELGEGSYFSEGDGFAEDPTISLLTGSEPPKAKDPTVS
# Procedure, shortened: as §1
# SPIC = biological target: T8, SPIC (Homo sapiens, UniProt Q8N5J4 1-248); details: protein: recombinant; tags: N-terminal GST; dsDNA, one strand shown
# T8 sequence: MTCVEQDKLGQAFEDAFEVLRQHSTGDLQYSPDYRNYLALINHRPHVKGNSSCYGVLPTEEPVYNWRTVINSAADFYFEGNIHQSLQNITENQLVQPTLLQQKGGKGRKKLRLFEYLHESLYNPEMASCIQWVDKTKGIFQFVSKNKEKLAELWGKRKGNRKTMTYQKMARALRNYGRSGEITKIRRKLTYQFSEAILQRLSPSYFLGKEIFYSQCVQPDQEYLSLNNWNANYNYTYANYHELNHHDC
# Procedure, shortened: as §1
# ELF4 = ELF4 (Homo sapiens, UniProt Q99607 1-663); details: protein: recombinant; tags: N-terminal GST; dsDNA, one strand shown
# Chain of ELF4 (Q99607 whole entry): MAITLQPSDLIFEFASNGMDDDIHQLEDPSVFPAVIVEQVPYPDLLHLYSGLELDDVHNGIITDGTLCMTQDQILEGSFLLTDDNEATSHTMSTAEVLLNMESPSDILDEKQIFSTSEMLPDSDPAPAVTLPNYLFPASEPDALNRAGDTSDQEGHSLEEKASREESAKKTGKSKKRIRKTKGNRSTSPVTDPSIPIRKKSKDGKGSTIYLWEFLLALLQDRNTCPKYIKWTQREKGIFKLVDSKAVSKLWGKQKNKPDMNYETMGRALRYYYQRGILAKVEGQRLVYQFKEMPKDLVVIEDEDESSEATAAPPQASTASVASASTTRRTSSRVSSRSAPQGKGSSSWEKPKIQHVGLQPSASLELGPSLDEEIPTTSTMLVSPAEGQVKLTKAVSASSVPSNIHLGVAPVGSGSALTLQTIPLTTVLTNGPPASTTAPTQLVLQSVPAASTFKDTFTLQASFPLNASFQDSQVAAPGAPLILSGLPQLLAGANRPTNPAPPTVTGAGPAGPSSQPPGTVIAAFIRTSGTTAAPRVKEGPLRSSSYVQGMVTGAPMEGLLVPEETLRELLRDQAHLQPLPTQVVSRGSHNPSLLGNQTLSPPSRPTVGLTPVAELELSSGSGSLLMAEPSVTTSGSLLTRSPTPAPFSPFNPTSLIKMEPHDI
# Procedure, shortened: as §1
# ELK4 = biological target: T9, ELK4 (Homo sapiens, UniProt P28324-2 1-405); details: protein: recombinant; tags: N-terminal GST; dsDNA, one strand shown
# T9 sequence: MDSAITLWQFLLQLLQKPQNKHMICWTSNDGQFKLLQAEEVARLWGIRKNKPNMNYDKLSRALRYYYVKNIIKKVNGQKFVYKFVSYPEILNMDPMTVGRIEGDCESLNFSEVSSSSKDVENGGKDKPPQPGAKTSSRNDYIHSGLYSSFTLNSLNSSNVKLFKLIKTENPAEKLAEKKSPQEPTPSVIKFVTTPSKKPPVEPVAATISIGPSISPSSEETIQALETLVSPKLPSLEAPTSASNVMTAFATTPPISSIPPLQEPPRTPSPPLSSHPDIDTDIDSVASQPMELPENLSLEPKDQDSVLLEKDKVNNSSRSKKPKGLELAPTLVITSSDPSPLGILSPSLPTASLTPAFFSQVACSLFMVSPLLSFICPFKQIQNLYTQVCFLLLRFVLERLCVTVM
# Procedure, shortened: as §1
# ETV2 = biological target: T10, ETV2 (Homo sapiens, UniProt O00321 1-342); details: protein: recombinant; tags: N-terminal GST; dsDNA, one strand shown
# T10 sequence: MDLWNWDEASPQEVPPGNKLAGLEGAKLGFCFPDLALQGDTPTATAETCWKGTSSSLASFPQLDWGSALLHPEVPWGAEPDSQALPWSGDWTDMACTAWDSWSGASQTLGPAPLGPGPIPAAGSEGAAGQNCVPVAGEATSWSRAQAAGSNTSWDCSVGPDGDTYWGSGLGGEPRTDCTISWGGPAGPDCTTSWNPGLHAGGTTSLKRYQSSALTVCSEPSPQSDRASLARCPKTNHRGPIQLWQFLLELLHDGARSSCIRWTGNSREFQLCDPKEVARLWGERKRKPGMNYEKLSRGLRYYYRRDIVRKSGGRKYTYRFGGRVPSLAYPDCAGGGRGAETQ
# Procedure, shortened: as §1
# ELF3 = biological target: T11, ELF3 (Homo sapiens, UniProt P78545 1-371); details: protein: recombinant; tags: N-terminal GST; dsDNA, one strand shown
# T11 sequence: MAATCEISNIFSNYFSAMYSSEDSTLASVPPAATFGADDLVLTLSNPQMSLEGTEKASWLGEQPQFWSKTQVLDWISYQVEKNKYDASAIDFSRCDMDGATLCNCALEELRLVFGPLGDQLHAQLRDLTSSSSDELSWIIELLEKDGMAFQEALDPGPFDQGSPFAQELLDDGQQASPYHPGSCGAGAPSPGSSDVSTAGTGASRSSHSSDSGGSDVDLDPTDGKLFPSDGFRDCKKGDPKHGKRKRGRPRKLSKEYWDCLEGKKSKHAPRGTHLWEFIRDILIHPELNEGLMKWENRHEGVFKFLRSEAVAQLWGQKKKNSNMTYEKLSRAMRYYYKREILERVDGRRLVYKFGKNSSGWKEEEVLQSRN
# Procedure, shortened: as §1
# CRX = CRX (Homo sapiens, UniProt O43186 1-299); details: protein: recombinant; tags: N-terminal GST; dsDNA, one strand shown
# Chain of CRX (O43186 whole entry): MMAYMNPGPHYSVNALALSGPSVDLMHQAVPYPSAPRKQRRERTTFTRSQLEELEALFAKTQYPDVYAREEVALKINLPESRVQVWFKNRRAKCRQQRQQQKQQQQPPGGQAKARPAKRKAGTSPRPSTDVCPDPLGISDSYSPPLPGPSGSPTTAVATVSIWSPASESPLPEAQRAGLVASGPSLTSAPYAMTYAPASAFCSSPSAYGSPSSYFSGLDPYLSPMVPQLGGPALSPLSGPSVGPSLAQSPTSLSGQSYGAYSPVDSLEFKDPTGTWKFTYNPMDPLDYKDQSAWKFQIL
# Procedure, shortened: as §1
# ETV1 = ETV1 (Homo sapiens, UniProt P50549 1-477); details: protein: recombinant; tags: N-terminal GST; dsDNA, one strand shown
# Chain of ETV1 (P50549 whole entry): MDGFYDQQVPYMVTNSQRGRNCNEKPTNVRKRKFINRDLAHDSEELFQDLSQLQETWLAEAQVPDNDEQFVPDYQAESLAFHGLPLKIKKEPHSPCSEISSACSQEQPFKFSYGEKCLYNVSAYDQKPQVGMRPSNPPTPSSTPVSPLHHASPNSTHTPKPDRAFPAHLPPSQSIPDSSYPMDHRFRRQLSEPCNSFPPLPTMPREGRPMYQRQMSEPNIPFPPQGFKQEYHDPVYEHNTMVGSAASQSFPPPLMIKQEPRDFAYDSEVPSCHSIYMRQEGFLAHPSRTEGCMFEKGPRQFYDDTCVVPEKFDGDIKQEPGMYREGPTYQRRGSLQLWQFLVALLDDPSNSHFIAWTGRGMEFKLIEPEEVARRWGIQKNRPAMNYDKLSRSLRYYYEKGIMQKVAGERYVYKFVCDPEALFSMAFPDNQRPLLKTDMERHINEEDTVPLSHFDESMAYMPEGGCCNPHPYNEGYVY
# Procedure, shortened: as §1
sequence,measurement,setting,value
CCTTCT,binding signal,FLI1,"1.62 fold enrichment (6-mer frequency, TF over GST control)"
same,binding signal,ELK1,"1.42 fold enrichment (6-mer frequency, TF over GST control)"
same,binding signal,GABPA,"1.6 fold enrichment (6-mer frequency, TF over GST control)"
same,binding signal,ERG,"1.54 fold enrichment (6-mer frequency, TF over GST control)"
same,binding signal,ELF1,"1.63 fold enrichment (6-mer frequency, TF over GST control)"
same,binding signal,EHF,"1.67 fold enrichment (6-mer frequency, TF over GST control)"
same,binding signal,SPI1,"1.67 fold enrichment (6-mer frequency, TF over GST control)"
same,binding signal,SPIB,"1.56 fold enrichment (6-mer frequency, TF over GST control)"
same,binding signal,ELK3,"1.79 fold enrichment (6-mer frequency, TF over GST control)"
same,binding signal,FEV,"1.59 fold enrichment (6-mer frequency, TF over GST control)"
same,binding signal,ETV5,"1.59 fold enrichment (6-mer frequency, TF over GST control)"
same,binding signal,HSF1,"2.98 fold enrichment (6-mer frequency, TF over GST control)"
same,binding signal,SPIC,"1.63 fold enrichment (6-mer frequency, TF over GST control)"
same,binding signal,ELF4,"1.76 fold enrichment (6-mer frequency, TF over GST control)"
same,binding signal,ELK4,"1.68 fold enrichment (6-mer frequency, TF over GST control)"
same,binding signal,ETV2,"1.65 fold enrichment (6-mer frequency, TF over GST control)"
same,binding signal,ELF3,"1.54 fold enrichment (6-mer frequency, TF over GST control)"
same,binding signal,CRX,"1.92 fold enrichment (6-mer frequency, TF over GST control)"
same,binding signal,ETV1,"1.63 fold enrichment (6-mer frequency, TF over GST control)"
